Source: PubChem BioAssay (several laboratories)
ugtP null kill: compounds lethal to S. aureus RN4220 ugtP deletion mutant; growth inhibition, % (test concentration not listed); OD600 growth, 16 h; actives 0.54% (n = 330,000); in the data active means growth inhibition above about 68%;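 further: plate controls were untreated wells for no effect and antibiotic for full effect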
CCHF vOTU inh-1: blocks the CCHF virus ovarian tumor domain protease | actives 0.55% (n = 370,000) | inhibition, % at 11.5 µM | CCHFV vOTU protease, Pep-AMC fluorescence | AID 651958; further: 0% = vehicle wells with enzyme and 100% = no enzyme wells
BJeLR viability: BJeLR cell viability loss; actives 0.17% (n = 300,000); AID 1554; BJeLR (HRASV12) viability, CellTiter-Glo ATP luminescence, 48 h; inhibition, % (no concentration beside the values); in the data active means inhibition above about 50%; inconclusive means no clear call, values can overlap the other calls
PfHsp40 yeast: compounds rescuing yeast from Plasmodium falciparum HSP40 toxicity | growth rescue, % at 12.5 µM | AID 504582 | S. cerevisiae expressing PfHsp40, growth rescue, ATP luminescence | actives 0.68% (n = 340,000); in the data active means growth rescue above about 28%, passing the limit was not always enough; inconclusive means no clear call, values can overlap the other calls;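 further: yeast W303a lacking pdr1 and pdr3 grown in galactose medium; growth measured after three days at 30 °C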
Sa RN4220 lethal: kills Staphylococcus aureus RN4220; AID 1259311; actives 0.33% (n = 330,000); S. aureus RN4220 growth, OD600, 16 h; inhibition, % (no concentration beside the values); in the data active means inhibition above about 85%;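 further: plate controls were untreated cells for no effect and reference antibiotic for full effect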
CCHF vOTU inh-2: confirmation of CCHF virus vOTU protease inhibitors; actives 17% (n = 1,900); shares compounds with CCHF vOTU inh-1; Recombinant CCHFV vOTU, Pep-AMC fluorescence; inhibition, % at 11.5 µM; AID 686976
* = called active by the depositor. Most compounds without a hit are left out; they make up all but 1.6% or so of the library. Unless noted, no stated cut-off is given here; in the data, active means inhibition above about 30%; inactive means the rest.

Results for Cc1cccc(Nc2nc(-c3cccs3)cs2)n1 ?
ugtP null kill: 70; CCHF vOTU inh-1: 9; BJeLR viability: -1; PfHsp40 yeast: 11; Sa RN4220 lethal: -15

What do the screens show for `O=C(COC(=O)C1CCN(c2ccc(C(F)(F)F)cn2)CC1)NCc1ccccc1`?
ugtP null kill: 3; CCHF vOTU inh-1: 35*; PfHsp40 yeast: 1; Sa RN4220 lethal: 3; CCHF vOTU inh-2: -2

What do the screens show for `COc1ccc(N=Nc2c(C)n[nH]c2C)cc1`?
ugtP null kill: 7; CCHF vOTU inh-1: 6; BJeLR viability: -7; PfHsp40 yeast: 0; Sa RN4220 lethal: 4

Results for CC1(C)Cc2c(C#N)c(N)n(-c3ccccc3)c(=S)c2CO1 ?
ugtP null kill: -2; CCHF vOTU inh-1: 10; BJeLR viability: -1; PfHsp40 yeast: -1; Sa RN4220 lethal: 1

Results for CCN(C(=O)CSc1nnc(SC(C)C)s1)C1CCS(=O)(=O)C1 (stereo not drawn) ?
CCHF vOTU inh-1: 37*; PfHsp40 yeast: -1; CCHF vOTU inh-2: -11

What do the screens show for `O=C1C=C(NCc2ccccc2)c2ccccc2C1=O`?
ugtP null kill: 92*; CCHF vOTU inh-1: 64*; BJeLR viability: 1; PfHsp40 yeast: 2; Sa RN4220 lethal: 92*; CCHF vOTU inh-2: 89*

Results for CCc1nnc(NS(=O)(=O)c2ccc(NC(=O)/C=C/c3ccccc3Cl)cc2)s1 ?
ugtP null kill: 14; CCHF vOTU inh-1: 35*; BJeLR viability: -1; PfHsp40 yeast: 1; Sa RN4220 lethal: 5; CCHF vOTU inh-2: 5

What do the screens show for `C=CC[C@@H](CC(=O)N[C@H](CO)Cc1ccccc1)C(=O)N[C@@H](COC(=O)[C@@H](CC=C)CC(=O)OC(C)(C)C)Cc1c[nH]c2ccccc12`?
CCHF vOTU inh-1: 31*; PfHsp40 yeast: 0; CCHF vOTU inh-2: -11

How did NC(=O)C1=CC(c2ccccc2)CC(OCc2ccc(CO)cc2)O1 (stereo not drawn) do in these assays?
ugtP null kill: 7; Sa RN4220 lethal: 6

How did COc1ccc2nc(N3C(=O)C(O)=C(C(=O)c4ccco4)C3c3ccc(OC)c(OC)c3)sc2c1 (stereo not drawn) do in these assays?
CCHF vOTU inh-1: 34*; CCHF vOTU inh-2: 2

What do the screens show for `CCOc1ccc(NC(=O)CC2CC(C)(C)OC2=O)cc1` (stereo not drawn)?
ugtP null kill: 4; CCHF vOTU inh-1: 10; BJeLR viability: -7; PfHsp40 yeast: 0; Sa RN4220 lethal: 6

What do the screens show for `COC(=O)C1=C(C)N(C)C(=NCC2CC2)NC1c1ccccc1` (stereo not drawn)?
CCHF vOTU inh-1: 32*; CCHF vOTU inh-2: -15

How did CC(=NNC(=O)CSc1nc(C)cc(C)n1)c1cccs1 do in these assays?
ugtP null kill: -2; Sa RN4220 lethal: -2

What do the screens show for `C=CCOc1ccccc1C=c1sc2nc(-c3oc4ccccc4c3C)nn2c1=O`?
ugtP null kill: 4; Sa RN4220 lethal: 2

Results for CCN(CC)c1ccc(S(=O)(=O)N2CCOCC2)cc1NC(=O)CSc1nncs1 ?
ugtP null kill: -6; BJeLR viability: 3; PfHsp40 yeast: 2; Sa RN4220 lethal: 0

Results for COc1ccccc1N1CCN(C(=O)C2CCN(C(=O)c3ccccc3Cl)CC2)CC1 ?
ugtP null kill: 1; CCHF vOTU inh-1: 31*; BJeLR viability: -5; PfHsp40 yeast: -1; Sa RN4220 lethal: 0; CCHF vOTU inh-2: -7

What do the screens show for `CCN(CCO)c1ccc(N=Cc2c(O)n(C)c(=S)[nH]c2=O)cc1`?
ugtP null kill: 0; CCHF vOTU inh-1: 32*; BJeLR viability: 0; Sa RN4220 lethal: 2; CCHF vOTU inh-2: -10

How did O=C(Nc1ccc(O)cc1C(=O)O)c1ccc(NC(=O)c2ccco2)cc1 do in these assays?
ugtP null kill: 2; CCHF vOTU inh-1: 37*; PfHsp40 yeast: 0; Sa RN4220 lethal: 2; CCHF vOTU inh-2: -3

What do the screens show for `O=C(NC1(O)C(=O)c2ccccc2C1=O)c1ccc(C(F)(F)F)cc1`?
ugtP null kill: 2; CCHF vOTU inh-1: 81*; BJeLR viability: -10; Sa RN4220 lethal: 3; CCHF vOTU inh-2: 35*

What do the screens show for `Cn1c(N)c(C(=O)COC(=O)c2ccc([N+](=O)[O-])o2)c(=O)n(C)c1=O`?
ugtP null kill: 0; CCHF vOTU inh-1: 44*; BJeLR viability: -13; PfHsp40 yeast: -1; Sa RN4220 lethal: 5; CCHF vOTU inh-2: -5

How did O=C(O)c1[nH]c2ccccc2c1C(c1cc(Br)ccc1O)c1c(C(=O)O)[nH]c2ccccc12 do in these assays?
ugtP null kill: 4; CCHF vOTU inh-1: 35*; BJeLR viability: 3; PfHsp40 yeast: 18; Sa RN4220 lethal: 44; CCHF vOTU inh-2: 12

Results for CCCCCC(=O)Nc1cccc(C2=NOC3(C2)CC(C(N)=O)N(C(=O)c2ccc(OC)cc2)C3)c1 (stereo not drawn) ?
ugtP null kill: 8; Sa RN4220 lethal: 8

How did Cc1ccc(C(=O)Oc2cc(N)n(S(=O)(=O)c3ccc(C)cc3)n2)cc1 do in these assays?
ugtP null kill: 8; CCHF vOTU inh-1: 5; BJeLR viability: -4; PfHsp40 yeast: 0; Sa RN4220 lethal: 0

What do the screens show for `O=C1NC(c2ccc(-c3ccccc3[N+](=O)[O-])o2)C(C(=O)c2ccc(F)cc2)C(O)(C(F)(F)F)N1` (stereo not drawn)?
ugtP null kill: -9; CCHF vOTU inh-1: 42*; BJeLR viability: -18; PfHsp40 yeast: 1; Sa RN4220 lethal: 8; CCHF vOTU inh-2: 5

Results for CCCCCCN1C[C@H](n2cc(COC(=O)c3ccccc3)nn2)[C@@H](O)C[C@@H]1c1ccc(OC)cc1 ?
CCHF vOTU inh-1: 10

What do the screens show for `CCCCC[C@@H](C)N1C[C@@H](COCc2ccccc2)Oc2cc(N3CC[C@@H](O)C3)ccc2S1(=O)=O`?
CCHF vOTU inh-1: 31*; CCHF vOTU inh-2: -4

What do the screens show for `O=C(CC1S/C(=N/N=C/c2ccco2)NC1=O)Nc1cccc(Cl)c1Cl` (stereo not drawn)?
CCHF vOTU inh-1: 33*; BJeLR viability: 0; PfHsp40 yeast: 0; CCHF vOTU inh-2: -7

How did CCN(C[C@H]1N[C@@](Cc2ccccc2)(C(=O)OC)[C@H]2C(=O)N(Cc3ccccc3)C(=O)[C@@H]12)C(=O)Nc1ccc(C)cc1 do in these assays?
ugtP null kill: -2; CCHF vOTU inh-1: 12; PfHsp40 yeast: 2; Sa RN4220 lethal: -1

Results for O=C1C(=C(I)I)c2ccccc2-c2ccccc21 ?
CCHF vOTU inh-1: 95*; PfHsp40 yeast: 0; CCHF vOTU inh-2: 55*

How did C[n+]1c(-c2ccccc2)cc2c(=Cc3ccccc3)c3ccccc3n21 do in these assays?
CCHF vOTU inh-1: 83*; PfHsp40 yeast: 170*; CCHF vOTU inh-2: 78*

Results for CCCCCCC(=O)NNC(=O)c1c(O)c2ccccc2n(CC)c1=O ?
ugtP null kill: -7; CCHF vOTU inh-1: 8; BJeLR viability: -4; PfHsp40 yeast: 4; Sa RN4220 lethal: 25

Results for COc1ccc(N(C(=O)c2ccco2)C(C(=O)NC2CCCCC2)c2cccs2)cc1OC (stereo not drawn) ?
ugtP null kill: -6; CCHF vOTU inh-1: 6; BJeLR viability: -5; PfHsp40 yeast: 0; Sa RN4220 lethal: -10

What do the screens show for `O=C(NC(Cc1ccccc1)C(=O)O)c1ccc(C(F)(F)F)cc1` (stereo not drawn)?
ugtP null kill: -8; Sa RN4220 lethal: 2
